# PMC7862700, “An all-to-all approach to the identification of sequence-specific readers for epigenetic DNA modifications on cytosine”
# What was measured:
# Experiment in all cases: DAPPL (digital affinity profiling via proximity ligation, sequencing); 10 mM Tris-HCl pH 7.5, 50 mM NaCl, 1 mM DTT, 4% glycerol, room temperature, 30 min; GST-TFs on glutathione beads, 16-mer random dsDNA library, 0.1% formaldehyde crosslink after washing; high values mean tight binding
# FEV = target: T1, FEV (Homo sapiens, UniProt Q99581 1-238); details: protein: recombinant; tags: N-terminal GST; dsDNA, one strand shown
# T1 sequence: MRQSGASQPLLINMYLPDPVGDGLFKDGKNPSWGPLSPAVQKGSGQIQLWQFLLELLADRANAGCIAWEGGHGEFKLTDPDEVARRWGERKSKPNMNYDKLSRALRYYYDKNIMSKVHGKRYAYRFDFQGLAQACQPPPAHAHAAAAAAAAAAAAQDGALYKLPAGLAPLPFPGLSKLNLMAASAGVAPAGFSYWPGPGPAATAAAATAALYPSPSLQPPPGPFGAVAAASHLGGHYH
# Method in brief: (§1)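 Beads coated with glutathione captured GST-fused human transcription factors that had been expressed in yeast, and the factors were then given DNA barcodes and pooled with a tag-only sample. The pools were incubated with 200 nmole of a random double-stranded 16-mer DNA library in Tris/NaCl/DTT/glycerol buffer for 30 min at room temperature, washed, crosslinked with 0.1% formaldehyde and proximity-ligated with BsaI/T4 ligase at 37 °C for 1 h. PCR amplification and Illumina NextSeq500 sequencing came last. Binding signal is each hexamer's read frequency for a factor divided by its frequency for the tag-only sample.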
# ETV5 = ETV5 (Homo sapiens, UniProt P41161 1-510); details: protein: recombinant; tags: N-terminal GST; dsDNA, one strand shown
# ETV5, sequence (P41161 whole entry): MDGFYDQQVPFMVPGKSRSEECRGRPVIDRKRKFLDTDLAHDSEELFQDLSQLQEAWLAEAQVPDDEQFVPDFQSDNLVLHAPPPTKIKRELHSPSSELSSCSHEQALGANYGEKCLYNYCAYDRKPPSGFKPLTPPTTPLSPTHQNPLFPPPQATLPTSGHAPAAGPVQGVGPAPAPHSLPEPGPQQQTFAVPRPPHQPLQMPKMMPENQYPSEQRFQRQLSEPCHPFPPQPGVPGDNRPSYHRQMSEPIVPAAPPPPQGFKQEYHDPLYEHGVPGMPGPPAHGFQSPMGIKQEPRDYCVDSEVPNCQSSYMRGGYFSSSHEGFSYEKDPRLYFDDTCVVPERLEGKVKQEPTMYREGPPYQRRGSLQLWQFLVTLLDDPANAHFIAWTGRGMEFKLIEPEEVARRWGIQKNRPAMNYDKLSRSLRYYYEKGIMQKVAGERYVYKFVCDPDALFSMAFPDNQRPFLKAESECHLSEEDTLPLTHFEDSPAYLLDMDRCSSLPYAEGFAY
# Method in brief: as §1
# HSF1 = HSF1 (Homo sapiens, UniProt Q00613 1-529); details: protein: recombinant; tags: N-terminal GST; chain copies: 3; dsDNA, one strand shown
# HSF1, sequence (Q00613 whole entry): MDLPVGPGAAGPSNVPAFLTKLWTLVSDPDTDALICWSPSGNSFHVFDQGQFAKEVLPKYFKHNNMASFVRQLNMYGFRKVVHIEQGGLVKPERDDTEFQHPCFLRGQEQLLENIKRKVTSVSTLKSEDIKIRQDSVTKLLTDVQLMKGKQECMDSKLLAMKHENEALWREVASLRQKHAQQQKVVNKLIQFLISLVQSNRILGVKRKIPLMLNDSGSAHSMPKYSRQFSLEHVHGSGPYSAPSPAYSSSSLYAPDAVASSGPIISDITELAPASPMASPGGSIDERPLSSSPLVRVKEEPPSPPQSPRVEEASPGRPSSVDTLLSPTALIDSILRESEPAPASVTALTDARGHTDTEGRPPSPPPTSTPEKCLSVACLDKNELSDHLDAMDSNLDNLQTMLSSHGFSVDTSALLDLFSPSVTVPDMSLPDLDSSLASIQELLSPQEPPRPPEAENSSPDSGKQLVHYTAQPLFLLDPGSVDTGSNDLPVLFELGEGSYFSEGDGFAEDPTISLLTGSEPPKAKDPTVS
# Method in brief: as §1
# SPIC = target: T2, SPIC (Homo sapiens, UniProt Q8N5J4 1-248); details: protein: recombinant; tags: N-terminal GST; dsDNA, one strand shown
# T2 sequence: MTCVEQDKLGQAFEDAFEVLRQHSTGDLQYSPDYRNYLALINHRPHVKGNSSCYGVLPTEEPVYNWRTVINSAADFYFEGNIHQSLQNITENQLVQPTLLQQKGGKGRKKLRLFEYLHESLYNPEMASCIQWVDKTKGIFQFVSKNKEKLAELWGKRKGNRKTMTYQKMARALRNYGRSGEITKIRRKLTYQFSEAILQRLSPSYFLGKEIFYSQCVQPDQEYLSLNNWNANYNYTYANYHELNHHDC
# Method in brief: as §1
# ELF4 = ELF4 (Homo sapiens, UniProt Q99607 1-663); details: protein: recombinant; tags: N-terminal GST; dsDNA, one strand shown
# ELF4, sequence (Q99607 whole entry): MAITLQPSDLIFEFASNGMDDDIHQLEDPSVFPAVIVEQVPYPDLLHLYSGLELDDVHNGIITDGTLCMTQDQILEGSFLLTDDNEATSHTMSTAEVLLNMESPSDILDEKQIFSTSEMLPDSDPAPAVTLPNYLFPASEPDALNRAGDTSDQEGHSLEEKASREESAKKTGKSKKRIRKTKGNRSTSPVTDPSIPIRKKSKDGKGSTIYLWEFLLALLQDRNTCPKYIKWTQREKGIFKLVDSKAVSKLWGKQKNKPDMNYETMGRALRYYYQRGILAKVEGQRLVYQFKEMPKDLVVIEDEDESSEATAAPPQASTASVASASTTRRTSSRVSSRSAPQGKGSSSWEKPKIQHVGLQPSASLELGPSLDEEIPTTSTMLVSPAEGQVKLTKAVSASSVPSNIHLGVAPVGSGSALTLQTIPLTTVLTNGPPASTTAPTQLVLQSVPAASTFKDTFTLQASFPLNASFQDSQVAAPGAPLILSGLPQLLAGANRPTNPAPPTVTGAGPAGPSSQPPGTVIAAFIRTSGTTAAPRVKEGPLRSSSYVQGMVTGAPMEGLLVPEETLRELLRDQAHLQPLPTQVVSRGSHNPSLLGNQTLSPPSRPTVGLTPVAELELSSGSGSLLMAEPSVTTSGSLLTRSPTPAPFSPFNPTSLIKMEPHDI
# Method in brief: as §1
# ELK4 = target: T3, ELK4 (Homo sapiens, UniProt P28324-2 1-405); details: protein: recombinant; tags: N-terminal GST; dsDNA, one strand shown
# T3 sequence: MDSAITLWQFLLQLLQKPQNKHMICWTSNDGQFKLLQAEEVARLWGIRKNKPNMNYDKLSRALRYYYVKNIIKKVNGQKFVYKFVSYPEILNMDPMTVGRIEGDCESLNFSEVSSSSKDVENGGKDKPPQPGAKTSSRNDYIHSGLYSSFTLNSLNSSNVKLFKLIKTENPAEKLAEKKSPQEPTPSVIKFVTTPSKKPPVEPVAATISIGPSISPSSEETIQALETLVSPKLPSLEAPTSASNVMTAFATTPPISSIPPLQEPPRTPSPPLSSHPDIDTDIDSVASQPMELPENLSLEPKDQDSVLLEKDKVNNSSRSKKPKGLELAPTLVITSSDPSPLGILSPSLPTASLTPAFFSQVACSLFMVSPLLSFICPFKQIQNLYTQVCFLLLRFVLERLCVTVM
# Method in brief: as §1
# ETV2 = target: T4, ETV2 (Homo sapiens, UniProt O00321 1-342); details: protein: recombinant; tags: N-terminal GST; dsDNA, one strand shown
# T4 sequence: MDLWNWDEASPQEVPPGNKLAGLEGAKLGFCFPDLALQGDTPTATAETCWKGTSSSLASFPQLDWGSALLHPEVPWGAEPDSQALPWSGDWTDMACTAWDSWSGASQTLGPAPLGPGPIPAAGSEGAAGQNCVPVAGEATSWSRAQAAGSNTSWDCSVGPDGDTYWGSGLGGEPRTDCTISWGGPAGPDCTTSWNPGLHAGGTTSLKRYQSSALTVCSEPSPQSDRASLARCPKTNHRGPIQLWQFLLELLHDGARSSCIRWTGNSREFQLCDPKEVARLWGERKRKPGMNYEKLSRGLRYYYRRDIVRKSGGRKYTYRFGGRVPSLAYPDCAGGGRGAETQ
# Method in brief: as §1
# ELF3 = target: T5, ELF3 (Homo sapiens, UniProt P78545 1-371); details: protein: recombinant; tags: N-terminal GST; dsDNA, one strand shown
# T5 sequence: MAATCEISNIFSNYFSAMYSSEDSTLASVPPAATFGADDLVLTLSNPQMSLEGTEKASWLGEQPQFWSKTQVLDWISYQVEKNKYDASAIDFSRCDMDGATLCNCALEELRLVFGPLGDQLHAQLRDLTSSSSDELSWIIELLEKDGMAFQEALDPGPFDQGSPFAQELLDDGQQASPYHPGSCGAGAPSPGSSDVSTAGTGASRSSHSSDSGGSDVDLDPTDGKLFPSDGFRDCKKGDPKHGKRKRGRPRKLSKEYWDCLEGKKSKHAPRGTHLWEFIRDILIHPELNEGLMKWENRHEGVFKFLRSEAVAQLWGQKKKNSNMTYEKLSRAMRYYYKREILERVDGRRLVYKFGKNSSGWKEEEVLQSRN
# Method in brief: as §1
# CRX = CRX (Homo sapiens, UniProt O43186 1-299); details: protein: recombinant; tags: N-terminal GST; dsDNA, one strand shown
# CRX, sequence (O43186 whole entry): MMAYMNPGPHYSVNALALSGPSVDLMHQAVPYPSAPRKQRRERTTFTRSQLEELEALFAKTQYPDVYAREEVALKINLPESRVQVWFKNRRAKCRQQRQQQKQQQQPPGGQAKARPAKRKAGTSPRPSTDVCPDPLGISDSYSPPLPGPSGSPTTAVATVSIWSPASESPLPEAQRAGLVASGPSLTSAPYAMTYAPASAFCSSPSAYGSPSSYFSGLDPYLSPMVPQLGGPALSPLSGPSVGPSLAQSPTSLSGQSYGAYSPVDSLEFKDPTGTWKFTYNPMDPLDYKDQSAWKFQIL
# Method in brief: as §1
# ETV1 = ETV1 (Homo sapiens, UniProt P50549 1-477); details: protein: recombinant; tags: N-terminal GST; dsDNA, one strand shown
# ETV1, sequence (P50549 whole entry): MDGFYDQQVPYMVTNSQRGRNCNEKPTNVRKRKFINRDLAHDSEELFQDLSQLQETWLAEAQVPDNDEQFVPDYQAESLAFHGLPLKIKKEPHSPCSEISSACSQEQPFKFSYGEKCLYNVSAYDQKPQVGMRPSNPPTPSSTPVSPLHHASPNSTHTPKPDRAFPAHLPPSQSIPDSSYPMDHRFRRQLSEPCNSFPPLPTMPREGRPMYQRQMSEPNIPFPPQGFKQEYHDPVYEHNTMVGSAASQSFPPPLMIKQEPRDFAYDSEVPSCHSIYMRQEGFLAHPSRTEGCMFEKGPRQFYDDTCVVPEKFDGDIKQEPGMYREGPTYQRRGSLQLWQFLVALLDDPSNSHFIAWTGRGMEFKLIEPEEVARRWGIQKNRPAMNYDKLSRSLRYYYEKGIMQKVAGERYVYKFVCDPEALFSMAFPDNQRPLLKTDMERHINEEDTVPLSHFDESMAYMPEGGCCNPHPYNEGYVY
# Method in brief: as §1
# ERF = target: T6, ERF (Homo sapiens, UniProt P50548 1-548); details: protein: recombinant; tags: N-terminal GST; dsDNA, one strand shown
# T6 sequence: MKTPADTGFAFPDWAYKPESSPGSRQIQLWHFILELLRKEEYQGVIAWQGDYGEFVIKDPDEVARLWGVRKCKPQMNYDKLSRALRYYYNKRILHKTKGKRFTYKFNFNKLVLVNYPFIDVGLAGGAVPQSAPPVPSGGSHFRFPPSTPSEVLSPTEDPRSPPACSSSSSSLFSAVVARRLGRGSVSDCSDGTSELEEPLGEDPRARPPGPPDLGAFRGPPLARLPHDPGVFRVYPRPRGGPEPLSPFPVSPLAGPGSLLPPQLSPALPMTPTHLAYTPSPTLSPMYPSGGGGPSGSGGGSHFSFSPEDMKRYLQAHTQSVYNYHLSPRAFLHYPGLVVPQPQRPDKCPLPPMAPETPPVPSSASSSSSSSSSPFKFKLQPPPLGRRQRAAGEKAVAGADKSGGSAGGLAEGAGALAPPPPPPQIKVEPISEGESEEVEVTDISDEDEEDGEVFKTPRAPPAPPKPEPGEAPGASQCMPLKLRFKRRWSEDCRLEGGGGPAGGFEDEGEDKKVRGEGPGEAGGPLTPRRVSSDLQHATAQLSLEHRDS
# Method in brief: as §1
# ETV3L = target: T7, ETV3L (Homo sapiens, UniProt Q6ZN32 1-361); details: protein: recombinant; tags: N-terminal GST; dsDNA, one strand shown
# T7 sequence: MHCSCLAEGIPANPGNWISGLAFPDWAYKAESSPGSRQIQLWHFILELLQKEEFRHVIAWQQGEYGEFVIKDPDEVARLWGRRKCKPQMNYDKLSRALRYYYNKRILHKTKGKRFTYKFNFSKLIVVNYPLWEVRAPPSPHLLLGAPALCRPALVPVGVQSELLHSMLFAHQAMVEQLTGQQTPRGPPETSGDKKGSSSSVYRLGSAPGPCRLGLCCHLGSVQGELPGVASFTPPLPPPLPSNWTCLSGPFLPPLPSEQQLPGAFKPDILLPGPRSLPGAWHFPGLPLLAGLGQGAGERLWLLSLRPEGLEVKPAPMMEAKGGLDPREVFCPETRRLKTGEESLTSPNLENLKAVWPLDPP
# Method in brief: as §1
# ETS2 = target: T8, ETS2 (Homo sapiens, UniProt P15036 1-469); details: protein: recombinant; tags: N-terminal GST; dsDNA, one strand shown
# T8 sequence: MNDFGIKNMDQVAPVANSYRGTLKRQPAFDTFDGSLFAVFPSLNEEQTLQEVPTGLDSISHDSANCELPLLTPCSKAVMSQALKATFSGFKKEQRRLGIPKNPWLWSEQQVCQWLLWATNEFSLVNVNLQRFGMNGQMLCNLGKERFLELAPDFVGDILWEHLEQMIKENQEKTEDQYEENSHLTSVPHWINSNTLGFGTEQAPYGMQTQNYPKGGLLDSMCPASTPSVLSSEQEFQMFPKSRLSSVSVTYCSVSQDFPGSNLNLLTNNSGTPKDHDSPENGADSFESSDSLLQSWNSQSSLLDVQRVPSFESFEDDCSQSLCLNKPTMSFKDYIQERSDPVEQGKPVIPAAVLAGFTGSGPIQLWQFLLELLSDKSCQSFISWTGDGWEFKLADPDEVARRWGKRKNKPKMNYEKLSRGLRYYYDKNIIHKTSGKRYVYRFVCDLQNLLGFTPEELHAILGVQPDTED
# Method in brief: as §1
# SPDEF = target: T9, SPDEF (Homo sapiens, UniProt O95238 1-335); details: protein: recombinant; tags: N-terminal GST; dsDNA, one strand shown
# T9 sequence: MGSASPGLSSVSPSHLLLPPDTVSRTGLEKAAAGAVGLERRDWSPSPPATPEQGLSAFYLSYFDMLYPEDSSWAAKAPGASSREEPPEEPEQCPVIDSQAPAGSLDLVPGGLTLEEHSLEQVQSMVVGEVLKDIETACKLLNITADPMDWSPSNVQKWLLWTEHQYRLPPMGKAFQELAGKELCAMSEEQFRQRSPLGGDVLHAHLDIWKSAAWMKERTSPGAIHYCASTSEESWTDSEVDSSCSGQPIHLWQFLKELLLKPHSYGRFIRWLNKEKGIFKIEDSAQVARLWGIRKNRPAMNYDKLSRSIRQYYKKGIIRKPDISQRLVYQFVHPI
# Method in brief: as §1
# ETV7 = target: T10, ETV7 (Homo sapiens, UniProt Q9Y603 1-341); details: protein: recombinant; tags: N-terminal GST; dsDNA, one strand shown
# T10 sequence: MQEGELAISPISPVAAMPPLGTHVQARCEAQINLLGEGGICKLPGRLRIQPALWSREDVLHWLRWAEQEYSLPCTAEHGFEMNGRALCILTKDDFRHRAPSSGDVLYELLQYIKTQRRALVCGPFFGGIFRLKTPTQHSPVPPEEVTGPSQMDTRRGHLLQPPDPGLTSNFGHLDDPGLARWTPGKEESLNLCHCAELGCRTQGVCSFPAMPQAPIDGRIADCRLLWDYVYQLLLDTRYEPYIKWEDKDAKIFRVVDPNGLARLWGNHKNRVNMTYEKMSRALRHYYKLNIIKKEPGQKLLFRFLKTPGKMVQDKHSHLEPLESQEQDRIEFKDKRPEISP
# Method in brief: as §1
# ELF5 = target: T11, ELF5 (Homo sapiens, UniProt Q9UKW6-2 1-255); details: protein: recombinant; tags: N-terminal GST; dsDNA, one strand shown
# T11 sequence: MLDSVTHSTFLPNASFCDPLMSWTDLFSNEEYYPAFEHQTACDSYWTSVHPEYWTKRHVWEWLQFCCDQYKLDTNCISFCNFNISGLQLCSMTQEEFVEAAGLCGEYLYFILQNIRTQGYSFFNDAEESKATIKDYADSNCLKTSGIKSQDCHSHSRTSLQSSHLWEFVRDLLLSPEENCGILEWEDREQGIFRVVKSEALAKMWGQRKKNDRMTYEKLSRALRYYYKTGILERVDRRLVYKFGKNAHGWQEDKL
# Method in brief: as §1
# ETV3 = target: T12, ETV3 (Homo sapiens, UniProt P41162-2 1-143); details: protein: recombinant; tags: N-terminal GST; dsDNA, one strand shown
# T12 sequence: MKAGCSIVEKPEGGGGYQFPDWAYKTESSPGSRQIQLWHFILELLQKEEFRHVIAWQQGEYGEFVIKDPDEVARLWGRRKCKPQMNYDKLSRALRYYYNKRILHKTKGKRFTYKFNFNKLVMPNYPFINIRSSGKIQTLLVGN
# Method in brief: as §1
# ETV6 = ETV6 (Homo sapiens, UniProt P41212 1-452); details: protein: recombinant; tags: N-terminal GST; dsDNA, one strand shown
# ETV6, sequence (P41212 whole entry): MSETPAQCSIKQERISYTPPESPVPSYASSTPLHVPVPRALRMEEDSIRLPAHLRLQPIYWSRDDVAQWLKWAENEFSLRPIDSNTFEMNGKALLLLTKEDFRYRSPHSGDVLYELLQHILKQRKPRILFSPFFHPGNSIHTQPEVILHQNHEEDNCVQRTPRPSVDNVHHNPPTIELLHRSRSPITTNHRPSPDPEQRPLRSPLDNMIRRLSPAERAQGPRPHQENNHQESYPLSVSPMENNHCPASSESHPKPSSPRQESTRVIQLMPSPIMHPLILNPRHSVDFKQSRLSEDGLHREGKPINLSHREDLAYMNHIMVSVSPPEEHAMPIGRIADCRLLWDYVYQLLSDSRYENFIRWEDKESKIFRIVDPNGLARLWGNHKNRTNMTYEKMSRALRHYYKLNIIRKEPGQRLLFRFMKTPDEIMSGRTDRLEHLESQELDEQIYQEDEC
# Method in brief: as §1
sequence,measurement,setting,value
TACTTC,binding signal,FEV,"4.27 fold enrichment (6-mer frequency, TF over GST control)"
same,binding signal,ETV5,"3.65 fold enrichment (6-mer frequency, TF over GST control)"
same,binding signal,HSF1,"1.43 fold enrichment (6-mer frequency, TF over GST control)"
same,binding signal,SPIC,"3.27 fold enrichment (6-mer frequency, TF over GST control)"
same,binding signal,ELF4,"3.17 fold enrichment (6-mer frequency, TF over GST control)"
same,binding signal,ELK4,"3.03 fold enrichment (6-mer frequency, TF over GST control)"
same,binding signal,ETV2,"3.6 fold enrichment (6-mer frequency, TF over GST control)"
same,binding signal,ELF3,"3.4 fold enrichment (6-mer frequency, TF over GST control)"
same,binding signal,CRX,"1.48 fold enrichment (6-mer frequency, TF over GST control)"
same,binding signal,ETV1,"3.6 fold enrichment (6-mer frequency, TF over GST control)"
same,binding signal,ERF,"3.18 fold enrichment (6-mer frequency, TF over GST control)"
same,binding signal,ETV3L,"3.22 fold enrichment (6-mer frequency, TF over GST control)"
same,binding signal,ETS2,"3.64 fold enrichment (6-mer frequency, TF over GST control)"
same,binding signal,SPDEF,"4.31 fold enrichment (6-mer frequency, TF over GST control)"
same,binding signal,ETV7,"3.62 fold enrichment (6-mer frequency, TF over GST control)"
same,binding signal,ELF5,"4.77 fold enrichment (6-mer frequency, TF over GST control)"
same,binding signal,ETV3,"3.67 fold enrichment (6-mer frequency, TF over GST control)"
same,binding signal,ETV6,"4.67 fold enrichment (6-mer frequency, TF over GST control)"
